The target of the assay is furin, P09958. Kind of assay: furin cleavage Z-score vs untreated control; higher = more cleavage, active = 3.5 or more, inactive = 1 or less, 8 variable residues between constant flanks. In a few lines: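 Reactions of 0.01 ml ran for 7.5, 15 or 30 min in 50 mM HEPES pH 7.5 with CaCl2 and NaCl, at 1:10 enzyme:substrate. In them, purified furin acted on bead-held 8-mer peptides fused to a cDNA oligonucleotide. The cleavage Z-score was obtained by lowess-adjusting log sequencing counts of released DNA against furin-free reactions and scaling by median absolute deviation.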
furin, P09958, sequence (P09958 whole entry, the tested form may be a part): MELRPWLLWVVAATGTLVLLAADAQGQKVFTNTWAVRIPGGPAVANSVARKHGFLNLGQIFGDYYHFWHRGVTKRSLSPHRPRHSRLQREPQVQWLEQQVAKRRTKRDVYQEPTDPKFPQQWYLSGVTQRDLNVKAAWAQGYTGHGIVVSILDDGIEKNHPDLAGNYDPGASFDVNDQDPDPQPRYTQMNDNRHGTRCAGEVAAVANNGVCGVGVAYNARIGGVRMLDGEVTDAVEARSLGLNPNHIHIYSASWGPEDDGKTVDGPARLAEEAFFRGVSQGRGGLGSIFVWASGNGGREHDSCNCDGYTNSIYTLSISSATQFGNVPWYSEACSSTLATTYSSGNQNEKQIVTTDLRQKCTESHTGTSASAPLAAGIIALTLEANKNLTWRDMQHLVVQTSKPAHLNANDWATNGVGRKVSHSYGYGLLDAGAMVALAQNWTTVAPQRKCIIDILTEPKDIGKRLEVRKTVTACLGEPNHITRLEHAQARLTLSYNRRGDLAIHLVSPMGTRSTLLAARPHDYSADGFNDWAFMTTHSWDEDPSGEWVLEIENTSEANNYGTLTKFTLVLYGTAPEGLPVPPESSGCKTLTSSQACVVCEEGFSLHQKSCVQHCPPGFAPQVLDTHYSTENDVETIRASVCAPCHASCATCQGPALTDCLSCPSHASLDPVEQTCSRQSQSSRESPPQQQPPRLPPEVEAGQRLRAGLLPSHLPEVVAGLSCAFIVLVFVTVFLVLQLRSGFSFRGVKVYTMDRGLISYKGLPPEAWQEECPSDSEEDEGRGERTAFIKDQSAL

The list shows a part of the results. The true hit rate is not given.

Take CAVVCCSMTYAGNASASA [HC2078]: the “furin cleavage Z-score” value reads like this: (7.5 min) -0.433 (inactive); (15 min) 0.0813 (inactive); (30 min) -0.381 (inactive).
On the same counts, the results for CACFDSTVTEAGNASASA [HC1482] are 0.967 (inactive), -0.854 (inactive) and -1.23 (inactive).
Turning to CARNRRLVSDAGNASASA [FS-3012], the “furin cleavage Z-score” value by setting is: (7.5 min) 0.716 (inactive); (15 min) 3.37; (30 min) 2.68.
On the same counts, the results for CARNRRHVTEAGNASASA [FS-3011] are 12.2 (active), 12.5 (active) and 9.58 (active).
On the same counts, the results for CARCDRDNTEAGNASASA [FS-2896] are -0.96 (inactive), -0.486 (inactive) and -1.77 (inactive).
The like results for CARNRRHHRDAGNASASA [FS-709] were, in that order, 8.79 (active), 10.1 (active) and 7.04 (active).
For CARNRRALRDAGNASASA [FS-3010], the “furin cleavage Z-score” value is 7.62 (active) (7.5 min), 8.24 (active) (15 min) and 7.01 (active) (30 min).
On the same counts, the results for CAREDRGAYTAGNASASA [FS-2909] are -0.191 (inactive), 0.288 (inactive) and -1.31 (inactive).
Take CARNRRGAITAGNASASA [FS-1912]: the “furin cleavage Z-score” value (7.5 min) was 5.06 (active), the “furin cleavage Z-score” value (15 min) was 6.46 (active) and the “furin cleavage Z-score” value (30 min) was 7.54 (active).
For the sequence CAFSYDTRCFAGNASASA [HC1479], the “furin cleavage Z-score” value by setting is: (7.5 min) -0.0881 (inactive); (15 min) -0.998 (inactive); (30 min) 0.0108 (inactive).
The like results for CALDVVCCSMAGNASASA [HC2105] were, in that order, -0.768 (inactive), -1.48 (inactive) and -0.867 (inactive).
For CARNRRSLSGAGNASASA [FS-2577], the “furin cleavage Z-score” value runs as follows: (7.5 min) 5.26 (active); (15 min) 5.66 (active); (30 min) 6.3 (active).
The like results for CARNRRVAEAAGNASASA [FS-2049] were, in that order, 2.16, 3.37 and 3.98 (active).
With CARNRRSILDAGNASASA [FS-2733], the “furin cleavage Z-score” value by setting is: (7.5 min) 6.77 (active); (15 min) 9.44 (active); (30 min) 8.76 (active).
As to CARIPQAILDAGNASASA [HC330], the “furin cleavage Z-score” value is -0.397 (inactive) (7.5 min), 0.0404 (inactive) (15 min) and 0.351 (inactive) (30 min).
On the same counts, the results for CAVGRVVLSGAGNASASA [HC1002] are -0.201 (inactive), 2.15 and -1.8 (inactive).
On to CARNRRTHEFAGNASASA [FS-2048], for which the “furin cleavage Z-score” value is, setting by setting: (7.5 min) -0.109 (inactive); (15 min) -0.137 (inactive); (30 min) 0.595 (inactive).
For the sequence CARNRRHPRSAGNASASA [FS-560], the “furin cleavage Z-score” value by setting is: (7.5 min) 11.3 (active); (15 min) 13.7 (active); (30 min) 8.58 (active).
For CALMPQLPGIAGNASASA [HC1160], the “furin cleavage Z-score” value was 1.4 (7.5 min), 1.95 (15 min) and 0.83 (inactive) (30 min).
The like results for CAPDYNPPLVAGNASASA [HC1306] were, in that order, 0.58 (inactive), -1.42 (inactive) and -0.164 (inactive).
For the sequence CADAEVVTSTAGNASASA [HC2283], the “furin cleavage Z-score” value is -0.438 (inactive) (7.5 min), 0.612 (inactive) (15 min) and 0.657 (inactive) (30 min).
The like results for CAGNPAIASLAGNASASA [HC1052] were, in that order, -0.886 (inactive), -0.0897 (inactive) and -0.877 (inactive).
On the same counts, the results for CARPYCWHYPAGNASASA [HC402] are -0.0981 (inactive), -0.342 (inactive) and -1.07 (inactive).
On the same counts, the results for CAMEECSQILAGNASASA [HC1744] are 0.778 (inactive), 0.663 (inactive) and 0.94 (inactive).
Take CALCTTPCSGAGNASASA [HC1945]: the “furin cleavage Z-score” value is 0.463 (inactive) (7.5 min), -0.673 (inactive) (15 min) and -0.438 (inactive) (30 min).
Take CARNRRHIEKAGNASASA [FS-2283]: the “furin cleavage Z-score” value is 6.22 (active) (7.5 min), 6.56 (active) (15 min) and 6.5 (active) (30 min).
Turning to CARNRRRVCKAGNASASA [FS-2162], the “furin cleavage Z-score” value by setting is: (7.5 min) -0.833 (inactive); (15 min) -0.214 (inactive); (30 min) 0.898 (inactive).
On the same counts, the results for CARNRRVTRRAGNASASA [FS-2163] are 10.8 (active), 11.8 (active) and 10.4 (active).
In the case of CARNRRAFGDAGNASASA [FS-2732], the “furin cleavage Z-score” value (7.5 min) is 6.61 (active), the “furin cleavage Z-score” value (15 min) was 9.22 (active) and the “furin cleavage Z-score” value (30 min) is 8.81 (active).
On the same counts, the results for CARNSRFRCRAGNASASA [FS-3013] are 0.23 (inactive), 0.474 (inactive) and 0.565 (inactive).
The like results for CAKGKWVPGAAGNASASA [HC550] were, in that order, 0.591 (inactive), -0.0194 (inactive) and 1.21.
With CAEVVKSTWVAGNASASA [HC131], the “furin cleavage Z-score” value runs as follows: (7.5 min) -2.1 (inactive); (15 min) -0.614 (inactive); (30 min) -0.545 (inactive).
On the same counts, the results for CAEVVTGTWVAGNASASA [HC142] are -0.000356 (inactive), -0.439 (inactive) and 1.54.
The like results for CAVVMCSMSYAGNASASA [HC2026] were, in that order, -0.445 (inactive), 0.764 (inactive) and 0.688 (inactive).
In the case of CAVKKRTKRDAGNASASA [FS-1579], the “furin cleavage Z-score” value by setting is: (7.5 min) 13.7 (active); (15 min) 14.1 (active); (30 min) 11.3 (active).
The like results for CAAKRRTKRDAGNASASA [FS-1509] were, in that order, 13.3 (active), 12.3 (active) and 8.72 (active).
On the same counts, the results for CAVVNTTKRDAGNASASA [FS-967] are 0.253 (inactive), 1.14 and 0.849 (inactive).
The like results for CAMEMEECSQAGNASASA [HC1786] were, in that order, 0.949 (inactive), -0.743 (inactive) and 0.205 (inactive).
Take CALRGRSRRLAGNASASA [FS-135]: the “furin cleavage Z-score” value (7.5 min) was found to be 3.28, the “furin cleavage Z-score” value (15 min) is 5.92 (active) and the “furin cleavage Z-score” value (30 min) was 6.35 (active).
On the same counts, the results for CAQGERSRRLAGNASASA [FS-282] are 0.753 (inactive), 4.38 (active) and 1.23.
For CAQDVRCRRLAGNASASA [FS-478], the “furin cleavage Z-score” value runs as follows: (7.5 min) 1.46; (15 min) 1.58; (30 min) 0.0369 (inactive).
On the same counts, the results for CACRARRRRLAGNASASA [FS-16] are 9.49 (active), 9.51 (active) and 8.36 (active).
As for CAMEECSQRLAGNASASA [HC1753], the “furin cleavage Z-score” value is 0.426 (inactive) (7.5 min), -0.514 (inactive) (15 min) and 1.09 (30 min).
Turning to CAWPTRRRRLAGNASASA [FS-109], the “furin cleavage Z-score” value reads like this: (7.5 min) 8.56 (active); (15 min) 10.6 (active); (30 min) 9.39 (active).
